The values below come from PubChem BioAssay (NCATS).

Experiment [1] deals with Alpha-galactosidase A (Homo sapiens) (UniProt P06280). The experiment in a line: Counterscreen for Glucocerebrosidase Inhibitors: qHTS Assay for Human alpha-Galactosidase at pH 4.5 (AID 992). Further: 0% is about no effect. Summed up: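 Steps: enzyme (2 nM final), then compound across 0.7 nM to 77 uM, then 80 uM fluorogenic galactopyranoside substrate; incubate 20 min at room temperature; quench at pH 10; measure fluorescence at 365/440 nm.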
Chain of Alpha-galactosidase A (Homo sapiens) (P06280 whole entry, looked up): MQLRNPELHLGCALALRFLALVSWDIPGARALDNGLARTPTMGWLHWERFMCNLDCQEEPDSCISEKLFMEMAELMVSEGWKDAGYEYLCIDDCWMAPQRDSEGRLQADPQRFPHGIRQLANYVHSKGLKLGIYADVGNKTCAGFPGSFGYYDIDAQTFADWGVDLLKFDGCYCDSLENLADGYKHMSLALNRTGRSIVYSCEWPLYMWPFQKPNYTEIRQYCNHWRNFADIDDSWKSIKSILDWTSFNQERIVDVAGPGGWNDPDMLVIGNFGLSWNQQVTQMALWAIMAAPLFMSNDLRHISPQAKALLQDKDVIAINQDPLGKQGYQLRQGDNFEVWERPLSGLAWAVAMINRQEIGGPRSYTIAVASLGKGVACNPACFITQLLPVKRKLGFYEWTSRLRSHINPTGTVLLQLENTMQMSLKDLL
A general note: Counterscreens check selectivity or assay interference.

In experiment [2] the target is alpha-glucosidase (Oryza sativa, rice) (UniProt Q653V4). The experiment in a line: Counterscreen for Glucocerebrosidase Inhibitors: qHTS Assay for Rice alpha-Glucosidase at pH 5.0 (AID 997).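 Further: 0% = full activity with enzyme and -100% = basal without enzyme.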 Summed up: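 Endpoint fluorogenic assay at pH 5.0: compounds (0.7 nM to 77 uM) titrated against 4 nM rice enzyme and 400 uM 4-MU-alpha-glucoside for 20 min at room temperature; NaOH/glycine stop, read ex 365/em 440 nm, Hill-fitted AC50.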

Experiment [3] can be described thus: Validation of Assay for Modulators of Lamin A Splicing (AID 1459; active means well fitted curve in the direction sought with a large enough effect in the signal ratio; the % refers to the signal ratio;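 further: cells exposed to compound for two days before reading; 0% is about no effect; ratio rise marks activators and ratio drop marks inhibitors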). Summed up:
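Splicing correction is reported by an EGFP-containing lamin A minigene in stably transfected S3 HeLa cells, while DsRed2 controls for viability and nonspecific signal. Cells are exposed to compounds for 48 hrs before the GFP over RFP ratio is taken.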

Experiment [4] can be described thus: qHTS Assay for Lipid Storage Modulators (AID 1519; calls by dose curve; on activity change, negative = inhibition: on the % scale 0 is the no-effect control and ±100 the full control effect). As to conditions: Drosophila S3 cells, BODIPY lipid droplet/cell ratio, laser cytometry, cells loaded with oleic acid. Summed up:
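Cells seeded at 5,000 per well were treated with compounds over a concentration series and loaded with oleic acid (400 uM, as added). Lipid droplet fluorescence (488 nm excitation, 500-530 nm channel) was read by laser-scanning cytometry and normalized to 20 uM Triacsin C.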

The nature of experiment [5]: Counterscreen for APE1 Inhibitors: Fluorescent Dye Displacement Validation Assay (AID 1707). Further: potency means the concentration at half of the fitted maximal effect.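 On activity change, negative = inhibition: plate controls were ThO with dsDNA and no compound for no effect and ThO without dsDNA for full effect.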 The method, boiled down:
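Reaction mixture of 250 nM Thiazole Orange and 50 nM double-stranded abasic-site DNA was dispensed, compounds were pin-transferred, and fluorescence was read at endpoint (480 nm ex, 540 nm em). Reduced fluorescence indicated dye displacement by DNA binding.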

The target of experiment [6] is Endonuclease 4 (Escherichia coli (strain K12)) (UniProt P0A6C1). In words: Counterscreen for APE1 Inhibitors: qHTS Validation Assay for Inhibitors of Endonuclease IV (AID 1708). Further: on the % scale 0 is the no-effect control and ±100 the full control effect. Summed up:
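The reaction buffer contained 50 mM Tris-HCl pH 7.5, 50 mM NaCl, 2 mM MgCl2, 1 mM DTT and 0.01% Tween-20. Incision of a 50 nM fluorophore/quencher THF substrate by 2 nM enzyme was measured kinetically.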

For experiment [7], the target named is DNA repair nuclease/redox regulator APEX1 (Homo sapiens) (UniProt P27695). In words: qHTS Validation Assay for Inhibitors of the Human Apurinic/apyrimidinic Endonuclease 1 (APE1) (AID 1705; further: potency means the concentration at half of the fitted maximal effect;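 on activity change, negative = inhibition: TAMRA fluorescence gain over two minutes as APE1 cuts a quenched THF abasic duplex; on the % scale 0 is the no-effect control and ±100 the full control effect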). Summed up: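 Endonuclease activity of human APE1 is followed as dequenching when the enzyme incises a tetrahydrofuran abasic site in a short duplex labelled 5'-TAMRA/3'-BHQ-2 (50 nM final), after 15 min enzyme–compound preincubation at room temperature.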
Chain of DNA repair nuclease/redox regulator APEX1 (Homo sapiens) (P27695 whole entry, looked up): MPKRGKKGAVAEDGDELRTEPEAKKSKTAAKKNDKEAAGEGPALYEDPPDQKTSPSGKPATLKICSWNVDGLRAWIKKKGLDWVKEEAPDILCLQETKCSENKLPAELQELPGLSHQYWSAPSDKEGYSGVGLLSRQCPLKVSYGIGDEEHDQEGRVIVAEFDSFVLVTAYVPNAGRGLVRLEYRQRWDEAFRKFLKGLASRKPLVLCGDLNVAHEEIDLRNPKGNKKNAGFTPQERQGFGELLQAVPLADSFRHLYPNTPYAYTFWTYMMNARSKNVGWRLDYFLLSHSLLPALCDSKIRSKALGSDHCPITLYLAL
(In general: Quantitative high-throughput screening tests each substance at several concentrations.)

Where [8] appears, read: measured here: cell count channel max response.
The mark [9] stands for this setting: measured here: lipid channel max response.

Several values for one entry are separate records, joined by “and”; a condition that tells them apart may be missing. Identical values can stand only once. Results filed as inconclusive are left out. Activity calls are given as the source filed them. Unless noted, the call rests on the fitted dose curve; in most records, active means well fitted curve in the direction sought with a large enough effect; inconclusive means small, poorly fitted or top-dose-only effect, or another doubt; inactive means no such curve, though single readings can be large; an effect the other way counts as inactive or inconclusive.

On to `N=c1c[n+](N2CCOCC2)[n-]o1`, for which the result in experiment [1], in experiment [2] and in experiment [3] was inactive. In addition, the activity change, negative = inhibition in experiment [4] (at 57.5 µM (top of the series)) is -0.431% (inactive). For the same compound, the max response in experiment [4] (setting [8]) was 25.9%; in experiment [4] (setting [9]), 27.5%. Besides, the Potency entry in experiment [5] and in experiment [6] was “inactive” each time.
For the compound `O=C(O)c1ccccc1O`, the activity change, negative = inhibition in experiment [4] (at 57.5 µM (top of the series)) is 9.55% (inactive). Moreover, the max response in experiment [4] (setting [8]) was 11.4%; in experiment [4] (setting [9]), 27.4%.
With `O=C(Oc1ccccc1C(=O)O)c1ccccc1O`, the activity change, negative = inhibition in experiment [4] (at 57.5 µM (top of the series)) was 4.87% (inactive). Moreover, the values for the max response in experiment [4] (setting [8]) and in experiment [4] (setting [9]) were -1.82% and 6.63%, respectively.
With `COc1ccc(Cl)cc1C(=O)NCCc1ccc(S(=O)(=O)NC(=O)NC2CCCCC2)cc1`, the compound was called inactive in experiment [1], in experiment [2] and in experiment [3]. Moreover, the activity change, negative = inhibition is 1.56% (inactive) in experiment [4] (at 25.7 µM (top of the series)); 12.5% (inactive) and -0.0195% (inactive) in experiment [4] (at 57.5 µM (top of the series)). In addition, the max response is 8.8% and 2.97% and -31.1% in experiment [4] (setting [8]); 12.4% and 18.9% and -32.5% in experiment [4] (setting [9]). In addition, the Potency entry in experiment [7], in experiment [5] and in experiment [6] was “inactive” in each case.
On to `CNCC(O)c1ccc(O)c(O)c1` (stereo not given), for which the result in experiment [3] was inactive. Further, the Potency result in experiment [7], in experiment [5] and in experiment [6] was “inactive” throughout.
Take `CCN(CC)CCOC(=O)C1(C2CCCCC2)CCCCC1`: the compound was called inactive in experiment [1], in experiment [2] and in experiment [3]. Besides, the activity change, negative = inhibition in experiment [4] (at 25.7 µM (top of the series)) is -3.18% (inactive); in experiment [4] (at 57.5 µM (top of the series)), 4.04% (inactive) and 0.569% (inactive). In addition, the max response is 0.165% and 5.59% and 10.8% in experiment [4] (setting [8]); -2.15% and 9.9% and 9.37% in experiment [4] (setting [9]). For the same compound, the Potency result in experiment [7], in experiment [5] and in experiment [6] was “inactive” throughout.
As for `CCOc1ccc2ccccc2c1C(=O)N[C@@H]1C(=O)N2[C@@H]1SC(C)(C)[C@@H]2C(=O)O`, in experiment [4] (at 25.7 µM (top of the series)), the activity change, negative = inhibition is -0.855% (inactive). For the same compound, the max response in experiment [4] (setting [8]) is -15.7%; in experiment [4] (setting [9]), -15.1%.
`OC[C@H]1O[C@@H](O[C@@H]2[C@@H](CO)O[C@](O)(CO)[C@H]2O)[C@H](O)[C@@H](O)[C@H]1O`: the activity change, negative = inhibition in experiment [4] (at 57.5 µM (top of the series)) was -5.86% (inactive). Moreover, the results for the max response in experiment [4] (setting [8]) and in experiment [4] (setting [9]) were -20.2% and -24.3%, respectively.
Consider `O=c1cc[nH]c(=S)[nH]1`, for which the activity change, negative = inhibition in experiment [4] (at 57.5 µM (top of the series)) is 7.12% (inactive). The max response in experiment [4] (setting [8]) turned out to be 11.5%; in experiment [4] (setting [9]) it was 29.2%.
For `CN1CCN(C2Cc3ccccc3Sc3ccc(Cl)cc32)CC1` (stereo not given), the compound was called inactive in experiment [3]. In experiment [4] (at 57.5 µM (top of the series)), the activity change, negative = inhibition is 1.27% (inactive). Also, the max response in experiment [4] (setting [8]) was -11.4%; in experiment [4] (setting [9]), -9.31%. Moreover, the Potency result in experiment [7] and in experiment [5] was “inactive” throughout.
For `C=Cc1c(C)c2cc3[nH]c(cc4nc(cc5nc(cc1[nH]2)C(C)=C5CCC(=O)O)C(CCC(=O)O)=C4C)c(C)c3C=C`, the compound was called inactive in experiment [1], in experiment [2] and in experiment [3]. Further, the Potency in experiment [7] was 5.01 µM (active); in experiment [5] it was 7.94 µM (active). For the same compound, the Potency entry in experiment [6] was “inactive”.
Consider `NCC(=O)CCC(=O)O`, for which, in experiment [4] (at 57.5 µM (top of the series)), the activity change, negative = inhibition was 1.06% (inactive). Further, the max response in experiment [4] (setting [8]) was 6.63%; in experiment [4] (setting [9]), 10.2%.
For `CC(C)(C)c1onc(OCP(=O)(O)O)c1CC(N)C(=O)O` (stereo not given), the compound was called inactive in experiment [3]. Moreover, the activity change, negative = inhibition in experiment [4] (at 57.5 µM (top of the series)) is -0.922% (inactive). Further, the max response in experiment [4] (setting [8]) is -37.6%; in experiment [4] (setting [9]), -40.1%. Moreover, the Potency result in experiment [7], in experiment [5] and in experiment [6] was “inactive” throughout.
As to `CNCCC(Oc1ccc(C(F)(F)F)cc1)c1ccccc1` (stereo not given), the outcome in experiment [3] was inactive. Moreover, the Potency result in experiment [5] and in experiment [6] was “inactive” each time.
In the case of `CC(COc1ccccc1)NC(C)C(O)c1ccc(O)cc1` (stereo not given), the activity change, negative = inhibition in experiment [4] (at 57.5 µM (top of the series)) was 4.19% (inactive). Further, the results for the max response in experiment [4] (setting [8]) and in experiment [4] (setting [9]) were 1.34% and 8.74%, respectively.
